# Source: PubChem BioAssay (NCI)
# The panel holds about 79,000 compounds, 15% with a hit somewhere; the sample as a whole holds those more often. Values without a mark were called inactive. The source made the active and inactive calls. Rule as the data show it: active = growth inhibition above about 70%; inactive = the rest.
# Experiments:
# [1] = NCI Yeast Anticancer Drug Screen. Data for the rad50 strain (AID 155);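 also: 0% = growth of vehicle-only cultures of the same strain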; conditions: S. cerevisiae rad50 strain growth inhibition, hits give high values
# Procedure, shortened: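 Compounds were tested on a yeast strain with an engineered DNA damage repair alteration; the reported value is growth inhibition normalised to vehicle treatment.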
# [2] = NCI Yeast Anticancer Drug Screen. Data for the mec2-1 strain (AID 157); conditions: S. cerevisiae mec2-1 strain, hits give high values
# Procedure, shortened: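 Strain: mec2-1 (DNA repair/cell cycle alteration). Compound exposure, then growth measured; inhibition expressed relative to vehicle.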
# [3] = NCI Yeast Anticancer Drug Screen. Data for the sgs1 mgt1 strain (AID 161);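 also: 0% = growth of cultures given vehicle only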; conditions: S. cerevisiae sgs1 mgt1 strain, hits give high values
# Procedure, shortened: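 Mutant yeast exposed to compound; growth scored against vehicle-only wells.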
# [4] = NCI Yeast Anticancer Drug Screen. Data for the cln2 rad14 strain (AID 165);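 also: 0% = growth equal to vehicle treated cultures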; conditions: S. cerevisiae cln2 rad14 strain, hits give high values
# Procedure, shortened: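 Compounds are applied to the cln2 rad14 yeast strain, and growth is then compared with that of vehicle-treated cultures to give inhibition.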
# [5] = NCI Yeast Anticancer Drug Screen. Data for the bub3 strain (AID 167); conditions: S. cerevisiae bub3 mutant strain, hits give high values
# Procedure, shortened: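 Growth of a checkpoint-deficient yeast mutant is measured after compound exposure. Values represent inhibition relative to vehicle.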
# [6] = NCI Yeast Anticancer Drug Screen. Data for the mlh1 rad18 strain (AID 175); conditions: S. cerevisiae mlh1 rad18 strain growth inhibition, hits give high values
# Procedure, shortened: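 Read-out is yeast growth inhibition, calculated against vehicle-only controls. The compound was applied to a strain engineered with DNA damage repair alterations.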
# [7] = at 5.0 µM (retest, dose inferred, filed as 0.5)
# [8] = at 50.0 µM (retest, dose inferred, filed as 5.0)
SMILES,"growth inhibition [1, 7]","growth inhibition [1, 8]",growth inhibition ([1]; at 50.0 µM),"growth inhibition [2, 7]","growth inhibition [2, 8]",growth inhibition ([2]; at 50.0 µM),"growth inhibition [3, 7]","growth inhibition [3, 8]",growth inhibition ([3]; at 50.0 µM),"growth inhibition [4, 7]","growth inhibition [4, 8]",growth inhibition ([4]; at 50.0 µM),"growth inhibition [5, 7]","growth inhibition [5, 8]",growth inhibition ([5]; at 50.0 µM),"growth inhibition [6, 7]","growth inhibition [6, 8]",growth inhibition ([6]; at 50.0 µM)
ONC(=Nc1cccc2ccccc12)C(=Nc1cccc2ccccc12)NO,9%,65%,33.9%,-8%,97% (active),23.3%,8%,46%,13.4%,-16%,73% (active),-41.9%,10%,97% (active),47.5%,-9%,91% (active),57.6%
COc1ccccc1NC(=O)C1=C(C)NC(C)=C(C(=O)Nc2ccccc2OC)C1c1ccc(C2C(C(=O)Nc3ccccc3OC)=C(C)NC(C)=C2C(=O)Nc2ccccc2OC)cc1,50%,86% (active),75.8% (active),31%,94% (active),81.2% (active),37%,92% (active),77.5% (active),38%,77% (active),44.2%,40%,95% (active),85.2% (active),41%,95% (active),47.9%
CN(C(=O)c1ccccc1)C1(COC(=O)c2ccccc2)CCCCC1,-6%,3%,16.1%,-28%,-9%,-5.95%,-25%,-11%,-2.75%,1%,1%,21.3%,21%,28%,65.7%,16%,6%,9.9%
CCCCCCC(=O)CCCCCC/C=C\CC1OC(=O)C(N)(CO)C1O (configuration not stated),34%,98% (active),91.5% (active),45%,99% (active),93.5% (active),43%,98% (active),93.2% (active),55%,98% (active),90% (active),80% (active),98% (active),91% (active),58%,98% (active),91.5% (active)
Nc1ncnc2c1c(-c1ccccc1)cn2-c1ccccc1,38%,78% (active),97.8% (active),31%,58%,97.3% (active),71% (active),93% (active),99% (active),20%,53%,95.2% (active),29%,81% (active),95.8% (active),27%,82% (active),98.5% (active)
CC1=C(C)CC2C(=O)C(C(O)CC(C)C)=CC(=O)C2C1 (configuration not stated),-4%,91% (active),97.8% (active),-5%,91% (active),98.5% (active),-5%,98% (active),98.8% (active),-13%,86% (active),95.5% (active),-10%,97% (active),98.2% (active),-9%,97% (active),98.9% (active)
CC1COC(=O)O1 (configuration not stated),-31%,-1%,-4.85%,-3%,-2%,-2.35%,6%,6%,6%,6%,2%,15.2%,3%,4%,-2%,7%,18%,15.8%
N#CSCCSCc1ccc(Cl)cc1,4%,99% (active),99.2% (active),25%,99% (active),99.5% (active),7%,99% (active),99.4% (active),-6%,99% (active),98.9% (active),-6%,99% (active),99.5% (active),6%,99% (active),99.3% (active)
Nc1ccc2c(SCc3ccc([N+](=O)[O-])cc3)c3ccccc3nc2c1,86% (active),84% (active),73.5% (active),98% (active),94% (active),87.7% (active),40%,94% (active),88.8% (active),90% (active),93% (active),84.5% (active),97% (active),94% (active),84.2% (active),96% (active),93% (active),83.9% (active)
S=C(C#Cc1ccccc1)Nc1ccccc1,-73%,87% (active),99.3% (active),-36%,97% (active),99.4% (active),-30%,96% (active),96.7% (active),-37%,94% (active),99% (active),-47%,96% (active),99% (active),-93%,94% (active),99% (active)
CC(C)(C)NC(=S)N/N=C/c1cc(Cl)cc(Cl)c1O,65%,72% (active),77.1% (active),64%,84% (active),90% (active),97% (active),99% (active),90.4% (active),88% (active),93% (active),82.7% (active),97% (active),98% (active),84.7% (active),74% (active),87% (active),80.7% (active)
COc1ccc(C2=C(Cl)C(=O)N(c3ccc(OC)cc3)C(=O)C2(Cl)Cl)cc1,8%,82% (active),85.6% (active),-10%,87% (active),97.8% (active),9%,88% (active),67.1%,-4%,42%,56.8%,-8%,84% (active),94.9% (active),6%,71% (active),95.8% (active)
Brc1cccc[n+]1Cc1cc2ccccc2c2ccccc12,0%,91% (active),97.2% (active),32%,74% (active),97.5% (active),0%,88% (active),98.6% (active),-5%,70% (active),94.5% (active),-12%,91% (active),97.5% (active),1%,88% (active),97.9% (active)
C(=NCCc1ccccc1)c1ccccc1B1OB(c2ccccc2C=NCCc2ccccc2)OB(c2ccccc2C=NCCc2ccccc2)O1,94% (active),99% (active),99.6% (active),93% (active),100% (active),99.8% (active),90% (active),99% (active),99.7% (active),77% (active),98% (active),99.3% (active),79% (active),99% (active),99.7% (active),92% (active),99% (active),99.5% (active)
CC(c1ccccc1C(=O)O)c1cccc2ccccc12 (configuration not stated),4%,89% (active),87.3% (active),-3%,91% (active),92.3% (active),6%,90% (active),83.3% (active),6%,98% (active),97.5% (active),-7%,88% (active),91.5% (active),-12%,92% (active),92.8% (active)
CC12C=C3CC(OC(=O)c4ccccc4)CCC3(O1)c1ccccc12 (configuration not stated),2%,69%,84.8% (active),-1%,77% (active),91.5% (active),1%,80% (active),90.1% (active),3%,2%,10.1%,4%,76% (active),79.3% (active),1%,76% (active),76% (active)
O=C(/C=C\c1ccccc1)/C=C/c1ccccc1,4%,39%,40.5%,-2%,8%,12.6%,0%,24%,28.2%,-1%,4%,-14.3%,7%,53%,27.9%,-1%,17%,70.8% (active)
COc1ccc(/C=C/C(=N/NC(=O)c2ccccc2)C(C)CN(C)C)cc1 (configuration not stated),-3%,4%,6.15%,1%,4%,16.3%,3%,2%,6.9%,1%,-2%,49.2%,-5%,-7%,-8.2%,-1%,-64%,7.45%
Cc1ccc(S(=O)(=O)N/N=C/c2cc(I)cc([N+](=O)[O-])c2O)cc1,17%,91% (active),89.3% (active),13%,92% (active),95.8% (active),23%,93% (active),97.7% (active),9%,94% (active),91.3% (active),8%,97% (active),88.8% (active),21%,94% (active),96.5% (active)
